# Results published in publication PMC5540273 (PLoS ONE, 2017).
# Tests used:
# Details in all cases: concentration: 1 μM, replicates: in singlicate; n = 1
# MST1R = test system: MST1R
# MST1 = test system: T1, MST1
# T1 construct: gene STK4
# MST2 = test system: T2, MST2
# T2 construct: gene STK3
# MST3 = test system: T3, MST3
# T3 construct: gene STK24
# MST4 = test system: MST4
# MTOR = test system: MTOR
# MUSK = test system: MUSK
# MYLK2 = test system: MYLK2
# MYLK4 = test system: MYLK4
# MYLK = test system: MYLK
# 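Note: KINOMEscan kinase panel screen.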
SMILES,%Inh (MST1R),%Inh (MST1),%Inh (MST2),%Inh (MST3),%Inh (MST4),%Inh (MTOR),%Inh (MUSK),%Inh (MYLK2),%Inh (MYLK4),%Inh (MYLK)
Cc1cccc2c(-c3ccncn3)c(-c3ccc(F)cc3)nn12 [GW515532],26%,7%,0%,15%,0%,9%,12%,0%,0%,0%
Cc1ccc(NC(=O)Nc2ccccc2F)cc1-c1ccc(C(=O)Nc2ccncc2)cc1 [GSK1398477],33%,22%,7%,0%,0%,11%,31%,19%,7%,23%
CC(C)c1ccc(O)cc1Nc1ccnc2ccc(C(F)(F)F)cc12 [GW482059],0%,0%,0%,0%,0%,6%,3%,3%,0%,3%
COc1cccc(C2=C(Nc3cc(Cl)c(O)c(Cl)c3)C(=O)NC2=O)c1 [SB-390767],13%,100%,29%,0%,0%,44%,5%,10%,9%,0%
Cc1ccccc1-c1cc(-c2c[nH]nc2-c2ccccn2)ccn1 [GW680061],12%,0%,0%,0%,10%,30%,10%,0%,0%,1%
COC(=O)c1cccc(NC(=O)NC2CCN(c3ccnc(Nc4ccc(F)cc4)n3)C2)c1 (centres unmarked) [GSK1379725],39%,0%,0%,0%,0%,7%,0%,0%,0%,0%
COc1ccc(Nc2nccc(N3CCC(NC(=O)C(C)c4ccc(Cl)cc4)CC3)n2)cc1 (centres unmarked) [GSK1379812],54%,44%,0%,0%,0%,3%,0%,6%,6%,4%
COc1ccc2cc(-c3nc(-c4ccccc4C(C)C)[nH]c3-c3ccncc3)ccc2c1 [SB-660566],42%,7%,58%,0%,0%,31%,18%,15%,4%,0%
Cn1cncc1-c1cc2c(Nc3ccc(OCc4ccccc4)cc3)ncnc2cn1 [GW281179],49%,0%,0%,0%,0%,3%,12%,10%,0%,9%
COc1cc2ncnc(Nc3cccc(Br)c3)c2cc1OC.Cl [GI230329],30%,0%,0%,1%,0%,0%,0%,7%,5%,0%
CC(=O)c1c(C)c2cnc(Nc3ccn(C)n3)nc2n(C2CCCC2)c1=O,4%,2%,0%,10%,0%,14%,0%,0%,0%,0%
O=c1cc(N2CCOCC2)nc2n(Cc3cccc(Cl)c3Cl)c3ccccc3n12 [GSK2299009],44%,39%,9%,6%,0%,19%,39%,17%,13%,31%
COc1ccc(Nc2nccc(-c3ccc(NC(=O)c4cc5cc(F)ccc5[nH]4)cc3)n2)cc1 [GSK1229496],7%,0%,0%,0%,0%,20%,0%,0%,28%,6%
Cl.Cl.Cl.N#Cc1ccc(CCNc2nccc(-c3cccc(CN4CCNCC4)c3)n2)cc1 [GSK2137462],37%,0%,0%,18%,0%,0%,14%,12%,38%,35%
CS(=O)(=O)CCNCc1nc(-c2ccc3ncnc(Nc4ccc5c(cnn5Cc5ccccc5)c4)c3c2)cs1.Cl.Cl [GW569716],10%,3%,0%,0%,0%,17%,0%,0%,10%,0%
Cc1ccc(-c2nc(Nc3ccncc3)c3ccccc3n2)s1 [GSK189015],37%,6%,21%,11%,5%,10%,17%,26%,7%,19%
c1ccc(-c2ccnc3[nH]ccc23)cc1 [SB-693578],9%,3%,4%,0%,0%,29%,0%,0%,0%,12%
